# Measurements reported in PubChem BioAssay AID759 (NMMLSC, 2007).
# The whole screen tested about 190,000 compounds, of which about 270 (0.14%) were called active. Roughly 2% stayed inconclusive and do not appear here. The sample holds actives, similar compounds and a random draw of the others, so the mix is not that of the screen. Unmarked numbers belong to inactive results.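 How the source made its calls: active means GTP binding activity at least 20% away from the 100% baseline, either lowered as inhibitor or raised as activator; inconclusive means flagged as likely green fluorescent, judged across all proteins in the well; inactive means the rest.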
# Target: GTPase HRas (Homo sapiens) (UniProt P01112)
# Sequence (P01112 whole entry, looked up): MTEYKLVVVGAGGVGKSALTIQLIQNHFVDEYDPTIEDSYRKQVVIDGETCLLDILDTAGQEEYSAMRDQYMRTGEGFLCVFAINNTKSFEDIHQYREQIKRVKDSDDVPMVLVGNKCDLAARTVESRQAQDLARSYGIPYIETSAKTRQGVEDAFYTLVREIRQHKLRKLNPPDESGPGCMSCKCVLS
# Assay: HRas wt fluorescent GTP binding changes, either direction – biochemical, wildtype, bead-based flow cytometry, multiplex, primary screen (AID 759);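 further: 0% = unlabeled GTP competition control and 100% = no-compound control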
# Conditions: GST-Ras wt beads, Bodipy-FL-GTP binding, at 10 µM, actives lie on both sides
row,SMILES,GTP binding activity
1,COc1c(F)c(F)c(C(=O)O)c(Nc2ccccc2C)c1F,98%
2,C/C=N/NC(=O)CCCC(=O)N/N=C/C,103%
3,CCn1cc(-c2cc(C(=O)O)on2)c(C)n1,95%
4,CC(C)(C)n1nc2c(c1NC(=O)c1cc3ccccc3o1)CSC2,96%
5,Cc1cc(OC(=O)c2ccccc2Cl)ccc1N1C(=O)CCC1=O,97%
6,CCOc1ccccc1/C=N/NC(=O)CNC(=O)COc1ccccc1,97%
7,CN1CCN(CCCCOc2ccccc2-c2ccccc2)CC1,99%
8,COCCCNC(=S)N1CCCC(c2nc3cc(C)c(C)cc3[nH]2)C1 (stereo not given),95%
9,CCc1ccc(CN2C(=O)c3ccccc3C2C(=O)NCC2CCCO2)cc1 (stereo not given),96%
10,COc1ccccc1NC(=O)COC(=O)Cc1ccc(S(=O)(=O)N2CCCCC2)s1,98%
11,Nc1ccc(S(=O)(=O)Nc2nccc(/C=C/c3ccc(Br)s3)n2)cc1,91%
12,Cc1cc2nc(C(F)(F)F)cc(-c3cccs3)n2n1,90%
13,Cc1ccc(NC(=O)c2oc3ccccc3c2C)c([N+](=O)[O-])c1,101%
14,Nc1ncnc(Nc2cccc(Cl)c2Cl)n1,97%
15,O=C(COc1ccccc1Cl)Nc1ccc(C(=O)c2ccc(C(=O)O)cc2)cc1,100%
16,O=C1CN(C(=O)CN2C(=O)NC3(CCCCC3)C2=O)c2ccccc2N1,98%
17,O=C(NC(=S)Nc1ccc(S(=O)(=O)N2CCOCC2)cc1)c1ccccc1[N+](=O)[O-],95%
18,COc1ncnc2sc3c(c12)CCCC3,103%
19,CCOCCCNCc1ccc(OCc2ccc(F)cc2)c(OC)c1,97%
20,COc1ccc(C(=O)NC(Cc2ccc(OC(=O)c3ccc(OC)cc3)cc2)C(=O)O)cc1 (stereo not given),90%
21,CCCCn1c(N)c(N(CC)C(=O)/C=C/c2ccco2)c(=O)[nH]c1=O,99%
22,Cc1noc(C)c1COc1cccc(C(=O)Nc2cccnc2)c1,97%
23,CCOC(=O)C1(CCOC)CCN(Cc2ccc(C(=O)OC)cc2)CC1,98%
24,Cc1ccc2c(Cl)c(C(=O)Nc3nn[nH]n3)sc2c1,100%
25,C=C(C)C1CC=C(C)/C(=N/NC(=O)CCCNc2cccc(C)c2)C1 (stereo not given),96%

row,SMILES,GTP binding activity
1,COc1ccc(O)c(C(=O)c2cnc3c(c2)c(-c2ccc(F)cc2)c(C#N)c(=O)n3C)c1,95%
2,Cc1ccc(SCCC(=O)NCc2ccccn2)cc1,99%
3,COC(=O)c1ccc(NC(=O)c2cc(Cl)ccc2OC)cc1,96%
4,N#CC1=C(N)Oc2[nH]c(=S)[nH]c(=O)c2C12C(=O)Nc1ccccc12 (stereo not given),96%
5,O=C(Nc1ccc(N2CCOCC2)cc1)c1ccc2c(c1)OCO2,99%
6,Cc1ccc(NC(=S)N(CCN(C)C)Cc2cccs2)cc1C,93%
7,C=CCN1C2CCCC1CC(NC(=S)Nc1cccc(OC)c1)C2 (stereo not given),99%
8,O=C(COC(=O)c1cnccn1)Nc1cccc2ccccc12,96%
9,CCC(C)NC(=O)Cn1nc(C(F)(F)F)c2c1CCC2 (stereo not given),100%
10,COc1ccc(/C=C/CN2CCN(Cc3ccc(C)cc3)C(CCO)C2)cc1 (stereo not given),105%
11,O=C1CCC/C(=N\NC(=O)NC2CCCCC2)C1,97%
12,C=CCOC(=O)C1=C(C)N=C2SCCC(=O)N2C1/C=C/c1ccccc1OC (stereo not given),99%
13,Cc1ccc(C(=O)O)cc1NC(=O)c1ccc(Cn2nc(C)c(Cl)c2C)o1,100%
14,Nc1ccc(Cl)c(S(=O)(=O)Nc2ccccc2Cl)c1,98%
15,CC(C)(C)C(=O)N(Cc1ccccc1)c1ccccn1,95%
16,NNC(=O)c1cnn(-c2ccccc2)c1C(F)(F)F,98%
17,COC(=O)Cc1c(O)ccn(Cc2cccc(C(F)(F)F)c2)c1=O,96%
18,O=C(CC12CC3CC(CC(C3)C1)C2)NCc1ccco1,96%
19,COC(=O)c1cccnc1NC(=S)NC(C)C,95%
20,CSc1nsc(SC)c1NC(=O)OC1CCCCC1,39% (active)
21,O=C(O)CC1S/C(=N\N=C/c2ccccc2O)N(c2ccc(O)cc2)C1=O (stereo not given),97%
22,C=CCn1c(COc2ccc(F)cc2)nnc1SCC(=O)Nc1cccc(S(N)(=O)=O)c1,96%
23,O=C(/C=C\c1cn(-c2ccccc2)nc1-c1cccs1)N1CCOCC1,103%
24,CC(=O)NC1C(OCc2ccccc2)OC(COC(C)=O)C(OC(C)=O)C1OC(C)=O (stereo not given),102%
25,O=C(Nc1ccc(-c2ccc3nncn3n2)cc1)C1CCCCC1,99%

row,SMILES,GTP binding activity
1,CC(=O)Nc1ccc(NC(=O)COc2ccc(S(=O)(=O)NC(C)c3ccccc3)cc2)cc1 (stereo not given),114%
2,O=C(Nc1ccccc1F)c1ccccc1-c1ccccc1,76% (active)
3,COc1ccc(S(=O)(=O)N2CCOCC2)cc1C(=O)Nc1nc2ccccc2s1,75% (active)
4,CC(C)N(C)C(=O)CCc1nnc(CCc2c[nH]c3ccccc23)o1,93%
5,O=C(Nc1ccccc1C(=O)N1CCOCC1)c1ccc(CSc2ccccc2)cc1,100%
6,CCN(CC)c1ccc2c(Nc3ccccc3)c(C=O)c(=O)oc2c1,93%
7,COc1cc(C(=O)N[C@@H](C)C(=O)NCc2ccco2)cc(OC)c1OC,98%
8,Cc1sc2c(c1C)c(=O)n(-c1ccccc1)c(=O)n2CC(=O)NCC1CCCO1 (stereo not given),98%
9,CC(=O)c1sc(NC(=O)C2=NN(c3ccccc3)C(=O)CC2)nc1C,98%
10,O=C(COC(=O)c1cnc(Cl)c(Cl)c1)NCc1ccco1,97%
11,Cc1c(Cc2ccccc2)c(=O)oc2cc(OCC(N)=O)ccc12,93%
12,Cc1nn(C)c(C)c1CN(C(=O)CCc1nnc(Cc2c[nH]c3ccccc23)o1)C(C)C,95%
13,O=C(Nc1ccccc1F)c1ccccc1-c1ccc(C(F)(F)F)cc1,104%
14,CSc1ncccc1C(=O)OCc1ccc(Br)cc1,96%
15,COc1cccc(C(=O)Nc2cccnc2)c1OC,98%
16,Cc1cccc(C(=O)N2CCC(c3nc4ccccc4s3)CC2)c1,95%
17,O=C(Nc1cccc(Cl)c1)c1cc([N+](=O)[O-])ccc1N1CCN(CCO)CC1,97%
18,CCCSc1nc2[nH]ncc2c(=O)[nH]1,101%
19,CCOC(=O)C1CCCN(C(=O)/C=C/c2ccc(OC)cc2)C1 (stereo not given),91%
20,O=S(=O)(Nc1ncccn1)c1ccc(NS(=O)(=O)c2cccc(Cl)c2Cl)cc1,96%
21,Cc1cc(C)cc(NC(=O)N2CCCCCCC2)c1,100%
22,COc1ccccc1CC(NC(C)=O)C(=O)NC1CCN(C(=O)Nc2ccccc2Cl)CC1 (stereo not given),101%
23,S=C(Cc1ccc(Cl)cc1)N1CCOCC1,94%
24,CCNC(=O)CC1C(=O)N(c2ccc(F)cc2)C(=O)N1Cc1cccs1 (stereo not given),100%
25,COc1ccc(/C=C(\C#N)C(=O)ONC2=NCCCCC2)cc1,97%

row,SMILES,GTP binding activity
1,O=C(CN1CCN(S(=O)(=O)/C=C/c2ccccc2)CC1)Nc1ccc(N2CCOCC2)cc1,99%
2,COc1cc(N/C=C2\CC(=O)NC(C)=C2C#N)cc(OC)c1OC,102%
3,CCC(CC)NC(=O)CSc1nnc(-c2c[nH]c3ccccc23)o1,92%
4,CN1CCN(C(=O)N2c3ccccc3CCc3ccccc32)CC1,102%
5,CN(C)C(=O)CSc1n[nH]c(-c2ccco2)n1,94%
6,O=C(CN(C(=O)c1csnn1)c1cccc(F)c1)NCc1ccc(F)cc1,99%
7,CCSc1sc(CC)cc1C=O,97%
8,Cc1cc(OC(=O)c2ccccc2)c([N+](=O)[O-])c(=O)[nH]1,101%
9,CC(C)OCCCNC(=S)N1CCC(C(=O)c2ccc3c(c2)OCCO3)CC1,95%
10,Cc1ccccc1C(=O)Nc1ccc(N2CCCCCC2)cc1,96%
11,CCC(C)NC(=O)/C=C/c1ccc(S(=O)(=O)NCc2ccco2)cc1 (stereo not given),99%
12,c1csc(-c2nnc(COc3ccc4c(c3)OCO4)o2)c1,96%
13,CC(=O)Nc1ccc(S(=O)(=O)Oc2ccc(/C=N/N=C3/NC(=O)C(CC(=O)O)S3)cc2)cc1 (stereo not given),92%
14,O=c1/c(=C/c2ccc(CNS(=O)(=O)c3ccccc3)o2)sc2n1CCN=2,78% (active)
15,CNC(=O)C(=O)N/N=C/c1ccccn1,95%
16,Cc1nn(CC#N)c(=O)n1N(C)c1ncc(C(F)(F)F)cc1Cl,99%
17,Cc1nc(CN2CCN(C(=O)CCc3nnc(Cc4c[nH]c5ccccc45)o3)CC2)cs1,95%
18,CCOc1ccc(NS(=O)(=O)c2cc(C)c(C)cc2C)cc1,98%
19,COC(=O)c1ccc(/C=N/OCC(=O)Nc2cc(F)ccc2F)cc1,95%
20,Nn1c(SCC(=O)Nc2nccs2)nncc1=O,96%
21,C=CCN(CC=C)S(=O)(=O)c1ccc(C(=O)Nc2sc3c(c2C(N)=O)CCCCC3)cc1,103%
22,O=C(N/N=C/c1ccc([N+](=O)[O-])o1)c1cccc(S(=O)(=O)N2CCOCC2)c1,96%
23,COc1cccc(OC)c1C(=O)NC(=S)NCc1ccco1,95%
24,COCCN(CCOC)S(=O)(=O)c1ccc(C(=O)Nc2nc3c(s2)CCc2ccccc2-3)cc1,104%
25,O=C(O)c1ccc2c3c(cccc13)C(=O)N(OS(=O)(=O)c1ccccc1)C2=O,84%
